p53null 39C kill: qHTS Screen for Compounds that Selectively Target Cancer Cells with p53 Mutations: Cytotoxicity of p53 Null Cells at the Nonpermissive Temperature; H1299 p53-null (neo) cells, 39C, ATPlite viability, 24 h; Potency, µM (highest dose often 46.1 µM), hits mostly cytotoxic; actives 0.97% (n = 55,000); AID 904, 2007; further: nearly all actives have a fitted effect of over 50% in size
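Temperature-shift cytotoxicity format: compound titrations on p53-null or A138V-expressing H1299 cells held 24 hr at 39C, cell ATP then measured, AC50 from Hill model.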
GALC G270D act: A Novel Cell-Based Assay to Identify Small Molecules for B -Galactocerebrosidase; P54803; 145M-Twi-hGALC-G270D cells (Twitcher mouse brain line with human GALC G270D), HMU-beta-Gal fluorescence, 48 h; Potency, µM (highest dose often 57.5 µM), hits mostly activators; actives 0.1% (n = 45,000); further: nearly all actives have a fitted effect of over 65% in size
Target sequence (P54803 whole entry G286D): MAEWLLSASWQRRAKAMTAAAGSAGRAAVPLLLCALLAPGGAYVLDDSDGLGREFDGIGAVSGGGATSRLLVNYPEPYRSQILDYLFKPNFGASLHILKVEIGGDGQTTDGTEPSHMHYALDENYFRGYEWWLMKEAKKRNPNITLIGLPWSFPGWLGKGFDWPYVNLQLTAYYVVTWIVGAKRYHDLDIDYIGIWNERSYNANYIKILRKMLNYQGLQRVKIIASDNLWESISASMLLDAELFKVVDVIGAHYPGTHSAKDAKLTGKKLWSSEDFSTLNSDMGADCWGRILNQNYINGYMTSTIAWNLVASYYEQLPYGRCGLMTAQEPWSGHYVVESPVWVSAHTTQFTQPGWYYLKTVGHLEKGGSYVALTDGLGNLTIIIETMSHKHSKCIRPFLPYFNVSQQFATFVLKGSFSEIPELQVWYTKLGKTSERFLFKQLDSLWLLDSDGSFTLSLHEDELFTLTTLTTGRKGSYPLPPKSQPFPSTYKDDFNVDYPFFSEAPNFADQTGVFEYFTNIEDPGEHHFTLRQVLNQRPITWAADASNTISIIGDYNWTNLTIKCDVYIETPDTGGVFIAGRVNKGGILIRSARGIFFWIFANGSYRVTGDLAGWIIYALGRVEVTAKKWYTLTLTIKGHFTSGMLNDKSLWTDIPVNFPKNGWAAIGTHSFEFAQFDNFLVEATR
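Live 145M-Twi cells (Twitcher mouse brain-derived, GALC-null) stably expressing human GALC-G270D, with a wild-type GALC line, were compound-treated. Residual GALC activity was then read as fluorescence from 0.1 mM final HMU-β-gal at pH 5.2; higher signal means activation.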
p53null 32C tox: qHTS Screen for Compounds that Selectively Target Cancer Cells with p53 Mutations: Cytotoxicity of p53 Null Cells at the Permissive Temperature; H1299-neo p53 null cells, ATP luminescence, 24 h, 32C; Potency, µM (highest dose often 46.1 µM), hits mostly cytotoxic; actives 0.62% (n = 55,000); AID 903, 2007; further: nearly all actives have a fitted effect of over 55% in size
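AC50 values derive from Hill modelling of qHTS concentration-response data (up to 46 uM) in H1299-neo cells. Cells were treated 24 h at 32C following overnight attachment at 37C; viability was read as cellular ATP.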
GPR32 ag: qHTS for Agonists of Human Resolvin D1 Receptor DRV1 | CHO-K1 GPR32 beta-arrestin PathHunter luminescence, 90 min; zero percent set by DMSO-only wells | actives 2.5% (n = 48,000) | Probable G-protein coupled receptor 32 (Homo sapiens), O75388 | AID 1346428, 2018 | activation, % at 76.9 µM;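 active means activation of at least 60% and not above a set upper limit, about 1 call in 100 departs from these limits; inconclusive means activation of 40% to 60%, or above that upper limit; inactive means activation under 40%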
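Luminescent readout of beta-Gal complementation quantifies ligand-induced beta-arrestin association with GPR32 in CHO-K1 cells; 90 min compound incubation at 37 °C, detection 1 h at room temperature.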
NTMT1 inhibitor: Primary qHTS for Inhibitors of N-terminal methyltransferase 1 (NTMT1): MTaseGlo Assay | N-terminal Xaa-Pro-Lys N-methyltransferase 1 (Homo sapiens), Q9BV86 | NTMT1 MTase-Glo SAH luminescence, purified enzyme | Potency, µM (series often up to 114 µM), hits mostly inhibitors | actives 2.5% (n = 59,000) | AID 1645870, 2021; further: nearly all actives have a fitted effect of over 65% in size
SKOV3 invasion: Primary qHTS assay for Inhibitors of ovarian cancer metastasis using an organotypic tumor microenvironment (TME) model; SKOV3ip1-GFP adhesion/invasion on 3D omental model, fluorescence; Potency, µM (titrated, usually from 45.8 µM), hits mostly inhibitors; actives 0.1% (n = 46,000); AID 1963576, 2024; further: nearly all actives have a fitted effect of over 65% in size
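Primary human omental fibroblast/mesothelial 3D culture pre-formed 48 h. SKOV3ip1-GFP cells added with compounds (0.36-46 umol/L), incubated 2 h RT/16 h 37 C, fixed; GFP cells quantified at 488/509 nm.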
A number is an active result; – = inactive; ? = inconclusive; · = no result shown; ! = a repeat was not active; [ ] = remark or other dose. Most compounds without a hit are left out; they make up all but 4% or so of the library. Unless noted, the call rests on the fitted dose curve; in most records, active means well fitted curve in the direction sought with a large enough effect; inconclusive means small, poorly fitted or top-dose-only effect, or another doubt; inactive means no such curve, though single readings can be large; an effect the other way counts as inactive or inconclusive.

SMILES | p53null 39C kill | GALC G270D act | p53null 32C tox | GPR32 ag | NTMT1 inhibitor | SKOV3 invasion
CN1CC[C@@H](c2c(O)cc(O)c3c(=O)cc(-c4ccccc4Cl)oc23)[C@@H](O)C1 | · | · | · | · | 24.1µM! | –
CN(C)c1ccc(C2C=C(c3ccccc3)Nc3nnnn32)cc1 (stereo unspecified) | 7.94µM | – | ? | – | – | –
CNCCC(c1cccs1)c1ccc(O)c2ccccc12 (stereo unspecified) | · | · | · | · | – | ·
Fc1cccc(CNc2ncnc3ccc(-c4cccc(Cl)c4)cc23)c1 | · | · | · | · | – | ·
CCCCn1cnc2cc(C(=O)N3CCCCC3)ccc21 | · | · | · | · | – | ·
COc1ccc(NC(=O)CN(C)S(=O)(=O)c2ccc3[nH]c4c(c3c2)CCCC4)cc1Cl | – | – | – | 91 | – | –
COc1ccc(NC(=O)Nc2ccc(-c3nc4ccccc4[nH]3)cc2)cc1OC | · | · | · | · | – | ·
CC(=O)O[C@@H]1C2=C(O)C(=O)[C@](C)(OC(C)=O)C(=O)C2=CO[C@@]12O[C@@H](C)CC[C@H]2OC(C)=O | · | · | · | · | – | ·
Oc1cc(NCCN2CCOCC2)cc2cccnc12 | · | · | · | · | – | ·
Cc1ccc(-n2ncc3c(N4CCN(Cc5ccccc5)CC4)ncnc32)cc1C | – | – | – | 75 | – | –
COC(=O)c1ccc(NS(=O)(=O)c2ccc3[nH]c4c(c3c2)CCCC4)cc1 | – | – | – | – | ? | –
CN(C)C(=O)C(CCN1CCC(O)(c2ccc(Cl)cc2)CC1)(c1ccccc1)c1ccccc1 | · | – | · | – | – | –
O=S(=O)(c1ccc(Cl)cc1)c1nnn2c1nc(NCc1ccccc1)c1sccc12 | ? | – | – | – | 89µM | –
Cc1ccccc1CCNC(=O)c1cc2ccccn2n1 | 10µM | · | ? | – | · | –
Cc1cccc(N2CCN(c3ccc(C(=O)O)cc3NC(=O)c3cccc(Cl)c3)CC2C)c1 (stereo unspecified) | – | – | – | – | 79µM | –
Cc1cc2[nH]c(=O)c(=O)[nH]c2cc1S(=O)(=O)N1CCN(c2ccccc2F)CC1 | – | – | – | 70 | – | –
Cc1cc2[nH]c(=O)c(=O)[nH]c2cc1S(=O)(=O)N1CCN(c2cccc(C)c2C)CC1 | – | – | – | – | ? | –
O=C(Nc1ccc(F)cc1)C1CCCN(c2ncnc3c2nc2n3CCCCC2)C1 (stereo unspecified) | – | – | – | – | – | –
Cc1c(Cl)cccc1-c1ccc(C(=O)Nc2ccc(F)cc2)o1 | ? | – | – | 61 | – | –
COC(=O)c1cc(S(=O)(=O)N2CCN(c3cccc(C)c3)C(C)C2)cn1C (stereo unspecified) | 13µM | – | – | – | – | –
Cc1ccc(OCCn2c(CCNC(=O)c3ccccn3)nc3ccccc32)cc1 | · | · | · | · | – | ·
Cc1cccc(C)c1OCC(=O)Nc1nonc1-c1ccc(Br)cc1 | – | – | – | – | – | –
COc1ccc(Nc2c(-c3ccc(Cl)cc3)nc3cnccn23)cc1OC | – | – | – | 97 | – | –
O=C(O)c1ccc(S(=O)(=O)N(Cc2ccc(OC(F)(F)F)cc2)c2ncc(C(F)(F)F)cc2Cl)cc1 | · | · | · | · | – | ·
Cc1cc(N2CCOCC2)ccc1Nc1nc(NC2CCCCC2)c2[nH]cnc2n1 | · | · | · | · | – | ·
SMILES | p53null 39C kill | GALC G270D act | p53null 32C tox | GPR32 ag | NTMT1 inhibitor | SKOV3 invasion
Cc1cc(Nc2ncc3cc(-c4c(Cl)cccc4Cl)c(=O)n(C)c3n2)ccc1F | · | · | · | · | – | ·
CNC(=O)Nc1ccc(OC)c(NC(=O)NC(=O)c2cc(F)c(F)cc2Cl)c1 | · | · | · | · | – | ·
Cc1cccc(C2C=C(c3ccc(F)cc3)Nc3nc4ccccc4n32)c1 (stereo unspecified) | ? | – | ? | – | – | –
CCC(C)C(N)C1=NC(C(=O)N[C@@H](CC(C)C)C(=O)N[C@H](CCC(=O)O)C(=O)N[C@H](C(=O)N[C@H]2CCCCNC(=O)[C@H](CC(N)=O)NC(=O)[C@@H](CC(=O)O)NC(=O)[C@H](Cc3cnc[nH]3)NC(=O)[C@@H](Cc3ccccc3)NC(=O)[C@H]([C@@H](C)CC)NC(=O)[C@@H](CCCN)NC2=O)[C@@H](C)CC)CS1 (stereo partly specified) | · | · | · | · | 7.9µM! | ·
Nc1ncnc2c1ncn2[C@@H]1O[C@H](CO)[C@@H](O)[C@@H]1O | · | · | · | · | – | –
CCOc1ccccc1C1CC(=O)NC(C)=C1C(=O)OCc1ccc(C)cc1 (stereo unspecified) | – | – | – | 60.5 | – | –
CC1CCCCN1C(=O)CSc1c2c(nc3cc(Cl)ccc13)CCCC2 (stereo unspecified) | – | – | – | – | ? | –
Cc1cc(NC(=O)C2CCN(S(=O)(=O)c3ccc(Br)s3)CC2)ccc1Br | ? | – | – | 76 | – | –
C/C(=C\c1ccc(F)cc1)C1Nc2cccc3cccc(c23)N1 | · | · | · | · | – | ·
Fc1cccc(-c2ccc(Nc3nc(-c4ccncc4)nc4ccccc34)cc2F)c1 | · | · | · | · | – | ·
O=C(Nc1cncc(-c2ccncc2)c1)c1cccs1 | · | · | · | · | – | ·
Cc1ccc(C)c(Nc2nn3c(=O)c4ccc(C(=O)NCc5ccccc5)cc4nc3s2)c1 | – | – | – | 63.1 | – | –
Cc1ccc(COC(=O)N2CC[C@@H](CNc3ncccn3)[C@@H](F)C2)cc1 | · | · | · | · | – | ·
COc1ccc(-c2nnc(SCC(=O)Nc3ccc(C)c(C)c3)s2)cc1 | – | – | – | 115 | – | –
CCOc1ccc(NC(=O)c2nc(S(=O)(=O)Cc3ccccc3F)ncc2Cl)cc1 | ? | – | – | – | – | ?
Clc1cccc(-n2ncc3c(NCCC4=CCCCC4)ncnc32)c1 | – | – | – | – | – | –
COC(=O)c1c(NC(=O)CCCOc2ccc(C)cc2)sc2c1CCCC2 | – | – | – | – | – | –
CC[C@@H](C)[C@H]1C(=O)O[C@H](C(C)C)C(=O)N(C)[C@@H](C(C)C)C(=O)O[C@H](C(C)C)C(=O)N(C)[C@@H](C(C)C)C(=O)O[C@H](CC(C)C)C(=O)N1C | · | · | · | · | –[12.6 µM] | ·
Cc1ccc(Cl)cc1-n1ncc2c(N3CCC(C)CC3)ncnc21 | – | – | – | 62 | – | –
OC1(c2ccc(Cl)c(C(F)(F)F)c2)CCN(CCCC(c2ccc(F)cc2)c2ccc(F)cc2)CC1 | · | – | · | 64 | – | ·
CCC(=O)NCCc1nc2cc(NC(=O)c3cccc(Br)c3)ccc2n1C | 10µM | – | 12.6µM | – | – | –
CCOc1ccccc1CNC(=O)C1CCN(c2nnc(C)c3c(C)n(-c4ccc(C)cc4)nc23)CC1 | 15.8µM | – | ? | – | ? | 7.94µM
COc1ccc(OCC(=O)Nc2cc(-c3cccc(Cl)c3)nn2-c2ccccc2)cc1 | – | – | – | 100.2 | – | –
Cc1ccc(Cl)cc1NC(=O)CSc1nc(C)c(C)c(C)c1C#N | – | – | – | 115 | – | –
CCOc1ccc(N/C=C/C(=O)c2ccccc2)c([N+](=O)[O-])c1 | · | · | 6.31µM | · | · | ·
O=C(Cc1ccc(F)cc1)NCCc1csc2nc(-c3ccccc3F)nn12 | – | – | – | 61.7 | – | –
CCCCC1CCC(c2nc(-c3ccncc3)no2)CC1 (stereo unspecified) | · | · | · | · | – | ·
